Source: PubChem
DAX1 inh-1: DAX1 (NR0B1) inhibitors, primary screen, cell-based, HEK293, Gal4-DAX1, luciferase luminescence; HEK293 Gal4-DAX1 luciferase reporter; inhibition, % at 6.75 µM; 0.99% of 340,000 active;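 active means inhibition above the mean over all tested compounds plus 3 SD, cut at about 4.2% in these data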;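 further: 0% = DAX1-transfected cells with DMSO and 100% = empty-vector control cells with DMSO; inhibition shows as a rise in luminescence from relieved DAX1 repression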
Target sequence (P51843 207-470 limits assumed): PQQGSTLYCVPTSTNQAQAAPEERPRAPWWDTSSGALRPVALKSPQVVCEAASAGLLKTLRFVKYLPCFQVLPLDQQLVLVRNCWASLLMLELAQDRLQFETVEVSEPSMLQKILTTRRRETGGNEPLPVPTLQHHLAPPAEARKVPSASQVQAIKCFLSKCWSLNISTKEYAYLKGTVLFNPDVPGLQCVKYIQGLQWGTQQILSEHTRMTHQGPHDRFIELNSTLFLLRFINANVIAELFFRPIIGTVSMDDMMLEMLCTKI
DAX1 inh-2: DAX1 (NR0B1) inhibitors on StAR promoter, primary screen, cell-based, luminescence, SF-1 (NR5A1), full-length DAX-1; inhibition, % at 6.8 µM; 1.1% of 370,000 active; HEK293T StAR-luciferase reporter, SF-1/DAX-1 repression relief;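 active means inhibition above the mean over all tested compounds plus 3 SD, cut at about 3.6% in these data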;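 further: 0% = DAX-1 cells with DMSO and 100% = cells lacking DAX-1 with DMSO; higher inhibition means more luminescence from relief of DAX-1 repression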
hgDAF-12 ag: H. glycines DAF-12 receptor agonists, primary screen, cell-based, luminescence, HEK293, GAL4 fusion, UAS-luciferase; activation, % at 6.8 µM; HEK293 GAL4-hgDAF12 UAS-luciferase reporter, agonist luminescence; normalized to butyrate control; Nuclear hormone receptor DAF-12 (Heterodera glycines), GAL4 fusion; 1.8% of 370,000 active; AID 687014, 2013;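 active means activation above a cutoff set at the mean of all screened compounds plus 3 SD, cut at about 10% in these data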;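 further: 0% = DMSO wells and 100% = sodium butyrate wells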
hcDAF-12 act: H. contortus DAF-12 nuclear receptor activators, primary screen, cell-based, luminescence, HEK293, lit1-tk-luc reporter; HEK293 hcDAF-12 lit1-tk-luc reporter; 0% DMSO, 100% Δ7-dafachronic acid; 1.4% of 370,000 active; AID 652067, 2013; activation, % at 6.8 µM;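 active means activation above the mean of all tested compounds plus 3 SD, cut at about 5.5% in these data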;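 further: 100% = response to 3 µM Δ7-dafachronic acid high control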
AHR activator: AHR activators, primary screen, cell-based, luminescence, luciferase reporter, human. Aryl hydrocarbon receptor (Homo sapiens), P35869. AHR-responsive luciferase reporter cells. activation, % at 5 µM. 2.5% of 320,000 active; in the data active means activation above about 47%;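 further: 0% = vehicle wells and 100% = reference agonist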
ssDAF12 agonist: S. stercoralis DAF-12 nuclear receptor activators, primary screen, cell-based, luminescence, HEK293, GRIP1 co-expression, lit1-tk-luc; Nuclear hormone receptor DAF-12 (Strongyloides stercoralis); HEK293 ssDAF-12/GRIP1 lit1-tk-luc reporter; % of 3 µM dafachronic acid response; activation, % at 6.8 µM; 1% of 370,000 active; AID 652126, 2013;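 active means activation above the mean over all tested compounds plus 3 SD, cut at about 0.9% in these data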;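 further: 0% = DMSO-only wells and 100% = 3 µM delta7-dafachronic acid wells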
* = called active by the depositor; / = no result shown. Shown are actives, neighbours in structure and some others; about 5.7% of the full set was active somewhere.

SMILES	DAX1 inh-1	DAX1 inh-2	hgDAF-12 ag	hcDAF-12 act	AHR activator	ssDAF12 agonist
Cc1ccc(N(C)S(=O)(=O)c2cccc(C(=O)Nc3nc4ccccc4[nH]3)c2)cc1	0	-1	-3	-3	15	-2
Cc1ccc(S(=O)(=O)N2[C@@H](Cc3ccccc3)CO[C@H]2CC(=O)c2cccs2)cc1	/	4.0*	0	-1	/	0
Cc1ccc(NC(=O)CO/N=C/c2ccc(N(C)C)cc2)cc1	0	0	2	-1	3	-1
Cc1cccc(NC(=O)c2nc[nH]c2C(=O)N2CCN(C(=O)OC(C)(C)C)CC2)c1	3	0	0	-2	3	-1
C=CCOc1ccc(/C=C/C(C)=N\O)cc1	2	3.9*	9	3	9	0
O=C(Nc1cccc(C(F)(F)F)c1)c1cccnc1NCCc1ccccc1	0	0	2	1	5	-2
COc1ccc(CN2C(=O)c3ccccc3C2c2nnnn2Cc2ccccc2)cc1 (stereo unspecified)	/	0	-2	0	/	-2
COCCCNCCOCCOc1ccc(C)cc1Br	-1	0	0	5.7*	2	0
COc1ccc(/[N+]([O-])=C/c2ccco2)cc1	3	2	10*	2	1	0
Cc1ccc(NC(=O)CN2C(=O)NC(C)(CC(C)C)C2=O)c(Br)c1 (stereo unspecified)	-1	-3	-1	-1	0	-1
CC(=O)Nc1ccc(NC(=O)C2CCCN2C(=O)Nc2ccc(F)c([N+](=O)[O-])c2)cc1 (stereo unspecified)	4.9*	1	3	0	-2	-2
O=S(=O)(O)c1cccc(N=Nc2c(O)ccc3ccccc23)c1	1	0	-1	2	4	-1
CCn1cc(Br)c(C(=O)Nc2ccc(Cl)c(Cl)c2)n1	2	0	5	1	77*	0
CS(=O)(=O)Nc1ccc(C(=O)Nc2ccc3ccccc3c2)cc1	2	2	11*	4	10	1.3*
CNC(=O)Nc1ccccc1F	3	0	3	0	2	-1
CC(C)(C)c1ccc(C(=O)NNC(=O)CCc2ccccc2)cc1	/	0	0	0	3	0
Nn1cc(-c2ccccc2)nc1SCC(=O)Nc1ccc2c(c1)OCO2	0	-1	-2	-1	69*	-2
C/C(CC(=O)Nc1ccc2ccccc2c1)=N\NC(=O)c1ccc(O)c(O)c1	0	0	2	4	13	0
Nc1ccc2c(c1Cl)C(=O)c1ccc(N)c(Cl)c1C2=O	2	0	3	2	/	1.1*
CC(=O)c1ccc(N(C(=O)CNC(=O)c2ccco2)C(C(=O)NC2CCCC2)c2cccnc2)cc1 (stereo unspecified)	0	0	0	1	-1	-1
Cn1cccc1C(=O)NC1CCCCCC1	0	4.4*	9	4	6	0
Cc1cccc(NC(=O)CSCC(=O)N(C)CCOc2ccc(Cl)cc2)c1	0	-1	-1	-1	0	-1
COc1cccc(CNc2ncnc3ccc(-c4c(C)noc4C)cc23)c1	0	-1	1	0	8	-1
Cc1ccc(NC(=S)N2CCC(NC(=O)c3ccc(F)cc3)CC2)cc1C	0	0	0	0	-2	-1
COc1ccccc1Nc1cc2cc(Br)ccc2c(=O)[nH]1	1	0	2	6.2*	19	0
SMILES	DAX1 inh-1	DAX1 inh-2	hgDAF-12 ag	hcDAF-12 act	AHR activator	ssDAF12 agonist
Cc1cccc(Nc2nc(-c3ccc4c(c3)OCCO4)cs2)c1	3	2	13*	5.8*	7	0
Oc1ccccc1-c1nc(N2CCCC2)c2ccccc2n1	1	0	-2	-1	-1	-1
Cc1ccccc1-c1ccc2c(c1)[C@@H]1C[C@H]3[C@@H](CN1CC2)[C@H](C)ON3C	/	0	1	-2	/	-1
COC(=O)c1cc2c(c3c4ccccc4n(S(=O)(=O)c4ccc(C)cc4)c13)C(=O)N(Cc1ccccc1)C2	/	-1	0	0	/	-1
COc1ccc(-c2nc(-c3cccc(C)c3)[nH]c(=O)c2C#N)cc1	-1	1	1	0	0	-1
COC1OC(COCc2ccccc2)C2OC(C)(C)OC2C1O (stereo unspecified)	/	1	-2	0	/	-1
Cc1noc(C)c1-c1ccc(C(=O)NC2CCCCC2)c2occc12	/	0	5	-1	/	1.7*
Cc1ccccc1C(=O)NNC(=O)c1cccn1C	1	4.0*	4	3	9	0
Cc1ccc(Oc2ccc(NC(=O)CCC(=O)OCC(=O)c3cccs3)cc2)cc1C	4.5*	-1	5	1	1	-2
Cc1ccc(-c2nc3cccnc3s2)cc1NS(=O)(=O)c1cccs1	3	1	5	6.1*	59*	0
CCS(=O)(=O)N1CCN(C2CCC(C)CC2)CC1 (stereo unspecified)	0	1	2	-1	-1	1.1*
C=CCNCc1ccc(C(=O)NCCCCCCC)cc1[N+](=O)[O-]	0	0	4	-1	1	-1
S=C(NCc1ccco1)Nc1ccc(Cl)cc1Cl	0	0	6	0	1	-1
O=C(CCNC(=O)c1ccccc1)N=Nc1c(O)[nH]c2ccccc12	/	1	-2	1	3	21*
Cc1ccc2c(c1)Oc1ccccc1C=C2C(=O)O	4.3*	1	-1	1	0	-1
c1csc(-c2nnsc2-c2nc3ccccc3[nH]2)c1	1	0	4	3	25	1.4*
CCOC(=O)c1c(NC(=O)C2C3CCC(O3)C2C(=O)O)sc(C)c1-c1ccc(C)cc1 (stereo unspecified)	1	1	0	0	1	-1
CCCCNC(=O)C1(C)CCCCN1C(=O)c1csnn1 (stereo unspecified)	/	0	-3	-1	/	-1
COc1ccc(-c2sc3ccccc3c2C#CCCO)cc1	-1	-1	1	-1	33	-1
